Among the data in PubChem BioAssay (NCI) are growth values, retold here.

Common to all, as to test: NCI-60 one-dose screen, 48 h (100 = growth as untreated, 0 = no growth, -100 = all killed)
Details in all cases: 10 µM unless noted

Test [1] has as its system HCT-15 colon.
The test system of test [2] is HT29 colon.
Test [3] deals with SNB-75 CNS.
The test system of test [4] is SNB-19 CNS.
The test system of test [5] is U251 CNS.
The test system of test [6] is PC-3 prostate.
In test [7] the test system is SK-MEL-5 melanoma.
Test [8] deals with UACC-62 melanoma.
Test [9] concerns LOX IMVI melanoma.
Test [10] concerns SK-MEL-28 melanoma.

This is part of a sample that, as a whole, favours compounds with a hit. Of some 83,000 tested, about 20% had one in any assay.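 Percent growth is the endpoint: 0 to 100 indicates growth inhibition (40 means 60% inhibition), 0 means no net growth, and negative values indicate cell death.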 Values without a mark were called inactive. Activity calls are given as the source filed them. The calls were made as follows: active = growth percent below 10; inactive = the rest.

As for `Cc1nc([P+](c2ccccc2)(c2ccccc2)c2ccccc2)c(N2CCCCC2)o1`, the growth is 103% in test [1]; 14.1% in test [2]; 37.9% in [3]; 18.7% in test [4]; 16.6% in test [5]; 15.3% in [6]. The growth in test [7] is -32.3% (active); in test [8], 25.3%; in test [9], 24.5%; in [10], 34.3%.

For `COc1ccccc1/C=C/C(=O)Nc1ccc(F)cc1`, the growth is 98.4% in test [1]; 89.1% in test [2]; 77.9% in test [3]; 99.8% in [4]; 108% in test [5]; 95.7% in [6]. In addition, the growth in [7] was 95.1%; in [8], 89.8%; in test [9], 100%; in test [10], 108%.

For `Cc1cc(C(=O)CCCC(=O)c2cc(C)c(O)c(C)c2)cc(C)c1O`, the growth is 79.2% in test [1]; 92.3% in test [2]; 69.7% in test [3]; 88.1% in [4]; 89.6% in test [5]; 84.1% in test [6]. For the same compound, the growth was 29.2% in [7], 96.8% in [8], 87.2% in test [9] and 105% in test [10].

For the compound `CC1=Nc2cnc(Nc3ccc(N4CCCCC4)cc3)nc2Nc2ccccc21`, the growth is 62.6% in test [1]; 62.5% in test [2]; 86.7% in test [3]; 94.9% in test [4]; 83.8% in test [5]; 19.6% in test [6]. For the same compound, the growth is 41.6% in test [7], 55.2% in test [8], 75.8% in test [9] and 84.7% in [10].

Take `O=S(=O)(Nc1ccc2ccccc2c1)c1ccc(-c2cnc(C3CC3)o2)cc1`: the growth in test [1] is 31.5%; in test [2], 14.8%; in test [3], -1.76% (active); in [4] it was 35.8%; in [5], 23.6%; in test [6], 23.4%. In addition, the growth in [7] was 28.2%; in test [8] it was 32.1%; in [9], 56.9%; in test [10], 64.9%.

`C=C(c1ccc(C(=O)O)c(F)c1)c1cc2c(cc1C)C(C)(C)CCC2(C)C`: the growth in test [1] was 80.9%; in [2], 97.9%; in test [3] it was 74.3%; in test [4], 86.8%; in test [5], 75.4%; in test [6], 72.5%. The growth in [7] was 74%; in test [8], 83.5%; in test [9] it was 93.9%; in [10], 89.9%.

Consider `CCOC(=O)c1c(C)nc2c(c1N)C(=O)C(=O)N2Cc1ccc(OC)cc1`, for which the growth in test [1] was 22.7%; in test [2], 26.5%; in [3], 30%; in test [4] it was 80%; in test [5] it was 38.1%; in test [6], 47.9%. In addition, the growth was 81% in test [7], 53.3% in test [8], 61.1% in test [9] and 76.7% in test [10].

Consider `Cc1sc2nc(NCCN)[nH]c(=O)c2c1C`, for which the growth was 92.8% in test [1]; 95.1% in test [2]; 67.4% in [3]; 87.5% in test [4]; 95.9% in test [5]; 93.3% in [6]. Further, the growth in test [7] is 96%; in test [8] it was 95.4%; in test [9], 91.3%; in [10], 98.4%.

Take `C=C(C)[C@@H]1CC[C@]2(CO)CC[C@]3(C)[C@H](CC[C@@H]4[C@@](C)(CCCN)[C@H](C(=C)C)CC[C@]43C)[C@@H]12`: the growth in test [1] is -81.7% (active); in [2], -54.4% (active); in [3], -91.9% (active); in [4], 1.21% (active); in test [5], -88.6% (active); in test [6], 0.447% (active). Besides, the growth is -87.5% (active) in [7], -88.6% (active) in [8], -97.8% (active) in test [9] and -98.3% (active) in [10].

As for `CCCOC(=O)Nc1nc2ccc(SCC)cc2s1`, the growth in test [1] is 54.3%; in [2], 31.3%; in [3], 90.5%; in test [4], 84.5%; in test [5] it was 85%; in test [6], 80.8%. Besides, the growth in test [7] was 83.6%; in test [8], 61.2%; in test [9], 71.1%; in test [10], 85.9%.

Consider `CCN(CC)CCn1c2ccc(OC)cc2c2sc3cc(O)ccc3c(=O)c21`, for which the growth in [1] was 18.7%; in test [2], 15.1%; in test [3], 78.8%; in test [4], 25.8%; in test [5], 27.4%; in test [6], 32%. In addition, the growth in [7] was 76.1%; in [8], 54.8%; in [9] it was -30.4% (active); in test [10], 68.8%.

With `C#Cc1cccc(Nc2ncnc3cc(NC(=O)CCl)ccc23)c1`, the growth is -67.7% (active) in [1]; -65.5% (active) in test [2]; -97.2% (active) in test [3]; -70.8% (active) in test [4]; -88.1% (active) in [5]; -64.9% (active) in [6]. In addition, the growth in [7] was -93.9% (active); in test [8], -68.6% (active); in test [9], -62.7% (active); in test [10], -45.1% (active).

For `Cc1cccc(NC(=O)N/C(N)=N/c2nc3ccccc3s2)c1`, the growth is 23% in test [1]; 11.3% in [2]; 4.63% (active) in test [3]; 42.3% in [4]; 28.9% in test [5]; 34.2% in test [6]. Also, the growth in test [7] was 23.7%; in test [8], 33.5%; in [9] it was 34.4%; in test [10] it was 63%.

Take `O=Nc1ccc(NC(=O)Nc2ccc([N+](=O)[O-])cc2)cc1`: the growth in test [1] is 83.2%; in [2] it was 100%; in test [3] it was 96.4%; in test [4] it was 107%; in test [5], 92.5%; in test [6], 72.2%. Also, the growth is 86.7% in [7], 76.9% in test [8], 88.8% in test [9] and 108% in test [10].

On to `COc1cc(/C=C/c2cn[nH]c2-c2ccc(C)cc2)cc(OC)c1OC`, for which the growth in [1] was 23%; in [2], 6.79% (active); in test [3], 29.5%; in [4], 48.2%; in test [5], 22.6%; in test [6], 28.2%. The growth in test [7] is 12%; in test [8] it was 32.8%; in [9], 40.6%; in test [10], 56.8%.

Consider `C/C(=N\Nc1ccccc1)c1ccc(NC2=CC(=O)c3ccccc3C2=O)cc1`, for which the growth in test [1] is 31.9%; in [2], 75.3%; in test [3], 51.1%; in test [4], 85.7%; in [5], 45.8%; in [6], 40.1%. Further, the growth is -10.5% (active) in [7], -7.92% (active) in test [8], 21.4% in test [9] and 65.9% in test [10].

Turning to `NCCCNc1nc2ccccc2c2c(=O)c3cc(Cl)ccc3sc12`, the growth is -76.9% (active) in [1]; -45.4% (active) in test [2]; 47.9% in test [3]; 22.8% in [4]; -95.1% (active) in [5]; -18.9% (active) in [6]. The growth in test [7] is 46.9%; in [8], -6.22% (active); in test [9] it was -90.5% (active); in [10] it was -30% (active).

Turning to `O=C1Nc2ccccc2/C1=N/N1C(=O)CN(CCCl)C1=O`, the growth in [1] was 105%; in [2], 99.1%; in [3] it was 86.8%; in test [4], 97.1%; in test [5], 102%; in [6], 99%. Moreover, the growth in test [7] was 97.5%; in [8] it was 90.5%; in test [9], 100%; in [10], 111%.

Turning to `CC(O)Cc1c[nH]c(=O)[nH]c1=O` (stereo not given), the growth in test [1] was 97.8%; in [2] it was 114%; in [3] it was 120%; in test [4] it was 108%; in test [5], 95.9%; in test [6], 126%. Also, the growth in test [7] is 109%; in test [8] it was 106%; in [9] it was 96.5%; in [10], 122%.

Regarding `O=C(NN1C(=O)CSC1c1cccc([N+](=O)[O-])c1)c1ccc(NC(=O)c2ccccn2)cc1` (stereo not given), the growth in test [1] is 92.3%; in test [2] it was 105%; in test [3], 98.9%; in test [4], 97.8%; in test [5], 106%; in test [6] it was 107%. Further, the growth in [7] is 102%; in [8], 96%; in test [9], 94.9%; in test [10], 99.3%.

For `Cc1ccc(S(=O)(=O)N2CCCN(c3nc(-c4ccccc4)nc4nc(-c5ccccc5)oc34)CC2)cc1`, the growth in [1] is 114%; in test [2] it was 120%; in [3] it was 105%; in [4], 102%; in [5], 104%; in [6], 96.3%. The growth in test [7] was 98.9%; in test [8], 101%; in [9], 95.4%; in test [10], 108%.

For the compound `CN1CCN(Cc2ccc(NC(=O)c3cncc(C#Cc4cnc(N)cc4C#N)c3)cc2C(F)(F)F)CC1`, the growth in test [1] was 15.4%; in test [2], 5.78% (active); in test [3], 33.2%; in test [4], 39.1%; in test [5] it was 20.1%; in test [6], 11.7%. The growth was 9.34% (active) in [7], -12.9% (active) in [8], -84.6% (active) in test [9] and 0.973% (active) in [10].

For `O=c1cc(CP(=O)(O)O)c2cc(O)c(-c3ccccc3)cc2o1`, the growth is 101% in test [1]; 108% in [2]; 83.8% in test [3]; 96.8% in [4]; 100% in test [5]; 98.6% in [6]. The growth in [7] is 98.1%; in test [8], 97.8%; in [9] it was 99.5%; in [10], 104%.

With `Clc1ccc(-c2cc(-c3ccccc3)nc(N3CCN(CCCNc4ccnc5cc(Cl)ccc45)CC3)n2)cc1`, the growth was -25.5% (active) in [1]; -1.6% (active) in [2]; -23.9% (active) in [3]; 49% in [4]; -52.9% (active) in test [5]; 43.1% in test [6]. Besides, the growth is 33.2% in test [7], 51% in test [8], -95.5% (active) in [9] and -37.5% (active) in test [10].

For the compound `O=CCCCOCc1ccccc1`, the growth is 98.5% in test [1]; 97.2% in test [2]; 87.8% in test [3]; 100% in test [4]; 104% in test [5]; 95.6% in test [6]. Also, the growth was 100% in test [7], 95.2% in test [8], 99% in test [9] and 112% in test [10].

Turning to `O=C(C1=Cc2cc3ccccc3n2Cc2cnnn21)c1ccc(F)cc1`, the growth in [1] is 95.8%; in test [2], 112%; in [3] it was 86.2%; in test [4], 94.1%; in test [5], 98.2%; in [6], 92.3%. The growth in test [7] was 96%; in test [8], 90.9%; in [9], 98.8%; in [10], 105%.

As for `CN(C)C1CN(C(=O)c2cc(-c3ccc4ncnc(N5CCc6cc(F)c(Cl)cc65)c4c3)cnc2N)C1`, the growth was 7.17% (active) in [1]; 14.8% in test [2]; -27% (active) in test [3]; 23.5% in test [4]; 25% in test [5]; 7.13% (active) in [6]. Also, the growth in test [7] is -20.8% (active); in [8] it was -19.7% (active); in test [9], 7.5% (active); in test [10], 8.13% (active).
